ALDH1A1 inh: qHTS Assay for Inhibitors of Aldehyde Dehydrogenase 1 (ALDH1A1) | Aldehyde dehydrogenase 1A1 (Homo sapiens), P00352 | Purified ALDH1A1, NADH fluorescence, propionaldehyde substrate | Potency, µM (doses to about 75.3 µM), most hits filed as inhibitors | 7.3% of 220,000 active | AID 1030, 2008; active = well fitted inhibition curve with a large enough effect, not every such curve was filed as active; inconclusive = small, poorly fitted or top-dose-only effect, or another doubt; inactive = no such curve, though single readings can be large or run the other way
KDM4E inh: qHTS Assay for Inhibitors of Human Jumonji Domain Containing 2E (JMJD2E); Lysine-specific demethylase 4E (Homo sapiens), B2RXH2; JMJD2E catalytic domain, FDH-coupled NADH fluorescence (FDH is formaldehyde dehydrogenase); Potency, µM (titrated, usually from 57.1 µM), most hits filed as inhibitors; 1.6% of 230,000 active; active = well fitted inhibition curve with a large enough effect, not every such curve was filed as active; inconclusive = small, poorly fitted or top-dose-only effect, or another doubt; inactive = no such curve, though single readings can be large or run the other way; also: nearly all actives have a fitted effect of over 50% in size
Target sequence (B2RXH2 1-337 limits assumed): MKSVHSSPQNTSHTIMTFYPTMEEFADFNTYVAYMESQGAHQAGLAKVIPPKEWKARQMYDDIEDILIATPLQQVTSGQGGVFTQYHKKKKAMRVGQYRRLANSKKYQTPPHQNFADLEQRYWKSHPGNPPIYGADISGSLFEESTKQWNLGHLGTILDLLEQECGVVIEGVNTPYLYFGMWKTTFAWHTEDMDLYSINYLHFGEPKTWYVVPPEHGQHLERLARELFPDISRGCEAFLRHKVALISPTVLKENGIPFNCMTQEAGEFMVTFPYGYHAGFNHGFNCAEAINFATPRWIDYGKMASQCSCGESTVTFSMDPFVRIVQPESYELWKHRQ
HttQ103 aggreg: qHTS Multiplex Assay to Identify Dual Action Probes in a Cell Model of Huntington: Aggregate Formation (GFP). PC12 HttQ103-GFP aggregates, Acumen cytometry, 40 h. Potency, µM (top dose mostly 46.1 µM), actives largely listed as inhibitors. 1.1% of 220,000 active; also: nearly all actives have a fitted effect of over 60% in size
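Compounds (qHTS titration) were added to PC12 cells expressing an ecdysone-driven HTT exon 1 Q103–GFP fusion after induction with 100 nM tebufenozide. Aggregate formation was measured as GFP objects in cell lysates.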
HPGD inh: qHTS Assay for Inhibitors of HPGD (15-Hydroxyprostaglandin Dehydrogenase). 15-hydroxyprostaglandin dehydrogenase [NAD(+)] (Homo sapiens), P15428. purified HPGD, NADH fluorescence kinetic, PGE2 substrate. Potency, µM, actives largely listed as inhibitors. 4.3% of 150,000 active; active = well fitted inhibition curve with a large enough effect, not every such curve was filed as active; inconclusive = small, poorly fitted or top-dose-only effect, or another doubt; inactive = no such curve, though single readings can be large or run the other way
Target sequence (P15428 whole entry, looked up): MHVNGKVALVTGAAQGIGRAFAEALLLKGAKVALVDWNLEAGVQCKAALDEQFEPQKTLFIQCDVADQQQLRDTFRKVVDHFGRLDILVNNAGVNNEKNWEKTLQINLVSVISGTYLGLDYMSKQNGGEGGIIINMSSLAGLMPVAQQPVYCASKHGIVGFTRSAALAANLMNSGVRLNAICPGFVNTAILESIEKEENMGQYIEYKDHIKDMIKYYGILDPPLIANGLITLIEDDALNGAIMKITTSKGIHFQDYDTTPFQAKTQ
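NADH formation kinetics: reaction with 30 uM PGE2 and 1 mM NAD+ (final), 20 nM enzyme, Tris-HCl pH 8 with Tween 20, after 15 min compound preincubation at room temperature. Fluorescence change, last versus first of five reads.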
HTT ATP protect: qHTS Multiplex Assay to Identify Dual Action Probes in a Cell Model of Huntington: Cytoprotection (ATP) | PC12 HTT-Q103 induced, cytoprotection, ATP luminescence, 40 h | 0.14% of 230,000 active | AID 1471, 2008 | Potency, µM (series often up to 56.4 µM), usual class: activators; also: nearly all actives have a fitted effect of over 45% in size
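Compounds added alongside 100 nM tebufenozide, which induces toxic Q103 huntingtin exon 1-GFP in stable PC12 cells; surviving cells quantified by luminescent ATP measurement. Medium: phenol red-free DMEM, 5% equine and 5% calf serum.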
CBFb-RUNX1 inh: qHTS Assay for Compounds Blocking the Interaction Between CBF-beta and RUNX1 for the Treatment of Acute Myeloid Leukemia; AlphaScreen CBFb-His/RUNX1-biotin binding, biochemical; Potency, µM (doses to about 59.8 µM), usual class: inhibitors; 230,000 tested, under 10 active; AID 1477, 2009
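CBF-beta (His) and RUNX1 (biotin), 30 nM each; 20 min preassociation; + compound, 15 min; + beads 50 ng each (Ni, streptavidin), 90 min; RT; AlphaScreen read.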
Numbers stand for hits; . = inactive; ? = inconclusive; / = not tested or not shown; [ ] = another dose, or the depositor's remark. The list is not random: actives were taken first. Their share in the collection is about 9.8%. Unless noted, calls follow the shape of the dose curve; as a rule, active = well fitted curve in the direction sought with a large enough effect; inconclusive = small, poorly fitted or top-dose-only effect, or another doubt; inactive = no such curve, though single readings can be large; an effect the other way counts as inactive or inconclusive.

SMILES	ALDH1A1 inh	KDM4E inh	HttQ103 aggreg	HPGD inh	HTT ATP protect	CBFb-RUNX1 inh
CC(=O)Cn1ncc(Br)c(Br)c1=O	3.55µM	.	.[9.22 µM]	/	.	.
CCOc1ccccc1OCCCC(=O)N(C)CC(=O)Nc1cc(C)ccc1C	.	.	.	/	.	.
CN1CCN(S(=O)(=O)c2cc([N+](=O)[O-])ccc2N2CCCCCC2)CC1	?	.	?	.	.	.
O=C(C1=C[C@H](C2CCCCC2)C[C@H](OCCCCO)O1)N1CCN(Cc2ccccc2)CC1	14.1µM	.	.[9.22 µM]	/	.[10 µM]	.
CC(=O)c1cccc(NC(=O)N2CCCC2C(=O)Nc2c(C)cccc2C)c1 (centres undefined)	25.1µM	.	.	.	.	.
O=C(NC1CC1)C1=C[C@@H](c2ccc(Br)cc2)C[C@@H](OCc2ccc(CO)cc2)O1	/	.	.[9.22 µM]	/	.[10 µM]	.
CSc1nsc(/C=C/Nc2ccc(O)cc2C)c1C#N	25.1µM	12.6µM	.	/	.	?
O=C(NCc1ccco1)c1cccc(-c2nnc(-c3ccccc3)o2)c1	?	.	.	13µM	.	.
O=C(O)/C=C/C(=O)Nc1ccc(S(=O)(=O)N2CCCC2)cc1	22µM	.	.	/	.	.
CN(C)c1ccc(/C=N/NC(=O)c2ccc3nc[nH]c3c2)cc1	17.8µM	?	.[9.22 µM]	/	.[10 µM]	.
CN1CCc2c(n(CC(O)CN(CCO)CCO)c3ccccc23)C1=O (centres undefined)	.	?	.[9.22 µM]	/	.[10 µM]	.
CC(C)(C)c1nnc(N/N=C/c2cc(Br)ccc2O)n(N)c1=O	.	22.4µM	12.6µM	.	.[10 µM]	/
Cc1cccc(C)c1-n1c(C)cc(/C=C2\NC(=O)NC2=O)c1C	16µM	.	.	?	.[10 µM]	.
N#C/C(=C\c1ccc(N2CCOCC2)o1)C(=O)Nc1ccc(O)cc1	20µM	.	.	/	.	.
COC(=O)c1cc(NS(=O)(=O)c2ccc(N3CCCCC3)c([N+](=O)[O-])c2)cc(C(=O)OC)c1	?	.	.	.	.	?
CCOC(=O)c1ccc(NC(=O)NS(=O)(=O)c2ccc(C)cc2)cc1	.	.	.	.	.	.
CCN(CC)c1ccc(/C=N/NC(=O)c2cnccn2)cc1	22µM	.	.	/	.	.
O=[N+]([O-])c1cccc(N/N=C/c2cccc(O)c2O)c1	?	14.1µM	.[9.22 µM]	/	.[10 µM]	.
COc1cc(-c2oc3cc(O)cc(O)c3c(=O)c2O[C@@H]2O[C@H](CO)[C@@H](O)[C@H](O)[C@H]2O)cc(OC)c1O	/	/	/	/	/	.
O=C(O/N=C\c1ccc(N2CCCCC2)c([N+](=O)[O-])c1)c1ccc(Cl)cc1Cl	?	.	.	.	.	?
C=CCn1c(SCc2ccccc2)nnc1-c1cccnc1	.	.	.	.	.[0.074 µM]	.
COc1ccc(S(=O)(=O)Nc2ccc(F)c(F)c2)cc1Cl	?	.	?	.	.	.
CNc1sc(C(=O)c2ccc(F)cc2)c(N)c1-c1nc2ccccc2s1	.	.	.[9.22 µM]	?	.	?
CCCC(=O)NC(c1ccco1)c1cc([N+](=O)[O-])c2cccnc2c1O (centres undefined)	.	28.2µM	?	/	.	?
CC(=O)OCC(=O)Nc1ccc(Cl)cc1Cl	.	.	.	20µM	.[10 µM]	.
SMILES	ALDH1A1 inh	KDM4E inh	HttQ103 aggreg	HPGD inh	HTT ATP protect	CBFb-RUNX1 inh
OCC1OC(c2ccc3c(c2)OCO3)C=CC1Oc1cc(Cl)cc(Cl)c1 (centres undefined)	?	/	/	/	.[10 µM]	.[13.1 µM]
COc1ccc(CNc2nc(-c3cccc(NS(C)(=O)=O)c3)nc3ccccc23)c(OC)c1	.	/	/	/	.	/
COC(=O)CCC(=O)OC1(C)C(=O)C2=CN(C(CO)CO)C(c3ccc(OC)cc3)=CC2=C(Br)C1=O (centres undefined)	.[13.5 µM]	5µM	.[9.22 µM]	.	.[10 µM]	.[13.1 µM]
O=C(NCc1ccco1)c1cccc(NS(=O)(=O)c2ccccc2F)c1	3.5µM	.	.	.	.[10 µM]	.
O=C(COc1ncnc2sccc12)Nc1ccc2c(c1)OCCO2	.	.	.	.	.	.
Cc1cc(C)c(C(=O)/C=C/c2ccco2)c(=O)[nH]1	11.2µM	?	.[9.22 µM]	/	.[10 µM]	?
C=CCn1c(C)c(C(C)=O)c(N2CCN(c3ccccc3)CC2)nc1=S	28.2µM	.	.	.	.	.
COc1ccc(/C=N/NC(=O)c2cccc(NC(=O)c3ccccc3)c2)c(C(=O)O)c1OC	.	.	.	.	.[10 µM]	.
CC(C)(C)OC(=O)NCCCC[C@H](NC(=O)c1nc[nH]c1C(=O)NC(c1ccccc1)c1ccccc1)C(=O)OC(C)(C)C	2.8µM	.	.[9.22 µM]	/	.[10 µM]	.
Cc1onc(-c2c(Cl)cccc2Cl)c1NC(=O)NN(C)c1ccc([N+](=O)[O-])cn1	/	.	.[9.22 µM]	/	.[10 µM]	.
Cc1cc(NC(=O)CSc2nc(-c3cccs3)cc(C(F)(F)F)n2)no1	?	?	.	.	.[10 µM]	.
N#CCSCC(=O)Nc1ccc(Cl)cc1	?	.	.	.	.	.
O=c1c(-c2cccs2)nc2cnc(N3CCNCC3)nc2n1-c1ccccc1	?	/	/	?	.	/
CCCCC(=O)NNC(=S)NC(=O)c1ccc([N+](=O)[O-])cc1	5.62µM	?	.	/	.	.
Cc1ccccc1-c1nc(CS(=O)(=O)CC(=O)Nc2cc(F)ccc2F)c(C)o1	.	.	.	.	.[10 µM]	.
CC(C)C(C)(C#N)NC(=O)CSc1nc2scc(-c3ccco3)c2c(=O)n1-c1ccccc1 (centres undefined)	11µM	?	?	.	.	.
N#Cc1ccccc1Cn1cc(/C=C/[N+](=O)[O-])c2ccccc21	3.5µM	.	?	40µM	/	.
O=C(/C=C/c1ccccc1)n1cnnc1SC/C=C/c1ccccc1	.	.	?	14µM	.[10 µM]	.
Nc1cc(Nc2ccc(Br)cc2)nc(N)n1	/	.	.[9.22 µM]	/	.[10 µM]	.
CN(C)C(=O)c1ccc(-c2nc(NCc3cccs3)c3ccccc3n2)cc1	.	.	/	15.8µM	.	/
c1ccc(CCc2ccccc2-c2nc(-c3cccnc3)no2)cc1	?	.	20µM	.	.	.
